# Laboratory results as given in the supplement of paper PMC4466140.
# Target: AgAbp1
# Assay: SPOT peptide array binding signal intensity (averaged, normalized) (arbitrary units (background-subtracted, floor 0; scale differs between SH3 domains)); higher = stronger binding of the SH3 domain to the peptide
# In short: (§1)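 To measure binding, SH3 domains from four yeast species were fused to GST, expressed in E. coli BL21(DE3) and purified on glutathione Sepharose. Each domain was incubated at 10 μg/ml overnight at 4°C on cellulose membranes with synthetic 15-mer peptides whose cysteines were replaced by serines. Anti-GST antibody, an HRP anti-mouse secondary and luminol were used for detection, and images were quantified with Genespotter. Reported binding signal is normalized, background-subtracted spot intensity averaged over replicates, in arbitrary units that differ between domains.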
row,Binder,SPOT peptide array binding signal intensity
1,YSRKKLPVVLSKMTL,68

# Target: AgBbc1
# Assay: as above
# In short: as §1
row,Binder,SPOT peptide array binding signal intensity
1,YSRKKLPVVLSKMTL,21.5

# Target: AgBem1-D1
# Assay: as above
# In short: as §1
row,Binder,SPOT peptide array binding signal intensity
1,YSRKKLPVVLSKMTL,45.5

# Target: AgBzz1-D1
# Assay: as above
# In short: as §1
row,Binder,SPOT peptide array binding signal intensity
1,YSRKKLPVVLSKMTL,82.5

# Target: AgBzz1-D2
# Assay: as above
# In short: as §1
row,Binder,SPOT peptide array binding signal intensity
1,YSRKKLPVVLSKMTL,43.5

# Target: AgCyk3
# Assay: as above
# In short: as §1
row,Binder,SPOT peptide array binding signal intensity
1,YSRKKLPVVLSKMTL,3

# Target: AgFus1
# Assay: as above
# In short: as §1
row,Binder,SPOT peptide array binding signal intensity
1,YSRKKLPVVLSKMTL,109

# Target: AgHof1
# Assay: as above
# In short: as §1
row,Binder,SPOT peptide array binding signal intensity
1,YSRKKLPVVLSKMTL,28.8

# Target: AgHse1
# Assay: as above
# In short: as §1
row,Binder,SPOT peptide array binding signal intensity
1,YSRKKLPVVLSKMTL,126

# Target: AgLsb1
# Assay: as above
# In short: as §1
row,Binder,SPOT peptide array binding signal intensity
1,YSRKKLPVVLSKMTL,223

# Target: AgLsb4
# Assay: as above
# In short: as §1
row,Binder,SPOT peptide array binding signal intensity
1,YSRKKLPVVLSKMTL,12

# Target: AgMyo5
# Assay: as above
# In short: as §1
row,Binder,SPOT peptide array binding signal intensity
1,YSRKKLPVVLSKMTL,3.25

# Target: AgNbp2
# Assay: as above
# In short: as §1
row,Binder,SPOT peptide array binding signal intensity
1,YSRKKLPVVLSKMTL,48.5

# Target: AgRvs167
# Assay: as above
# In short: as §1
row,Binder,SPOT peptide array binding signal intensity
1,YSRKKLPVVLSKMTL,3.5

# Target: AgSho1
# Assay: as above
# In short: as §1
row,Binder,SPOT peptide array binding signal intensity
1,YSRKKLPVVLSKMTL,190

# Target: AgSla1-D1-D2
# Assay: as above
# In short: as §1
row,Binder,SPOT peptide array binding signal intensity
1,YSRKKLPVVLSKMTL,57

# Target: AgSla1-D3
# Assay: as above
# In short: as §1
row,Binder,SPOT peptide array binding signal intensity
1,YSRKKLPVVLSKMTL,14.5

# Target: CaAbp1-D1
# Assay: as above
# In short: as §1
row,Binder,SPOT peptide array binding signal intensity
1,YSRKKLPVVLSKMTL,444

# Target: CaAbp1-D2
# Assay: as above
# In short: as §1
row,Binder,SPOT peptide array binding signal intensity
1,YSRKKLPVVLSKMTL,126

# Target: CaBbc1
# Assay: as above
# In short: as §1
row,Binder,SPOT peptide array binding signal intensity
1,YSRKKLPVVLSKMTL,15.8

# Target: CaBem1-D1
# Assay: as above
# In short: as §1
row,Binder,SPOT peptide array binding signal intensity
1,YSRKKLPVVLSKMTL,35.5

# Target: CaBzz1-D1
# Assay: as above
# In short: as §1
row,Binder,SPOT peptide array binding signal intensity
1,YSRKKLPVVLSKMTL,197

# Target: CaBzz1-D2
# Assay: as above
# In short: as §1
row,Binder,SPOT peptide array binding signal intensity
1,YSRKKLPVVLSKMTL,92.2

# Target: CaCyk3
# Assay: as above
# In short: as §1
row,Binder,SPOT peptide array binding signal intensity
1,YSRKKLPVVLSKMTL,8

# Target: CaFus1
# Assay: as above
# In short: as §1
row,Binder,SPOT peptide array binding signal intensity
1,YSRKKLPVVLSKMTL,166

# Target: CaHof1
# Assay: as above
# In short: as §1
row,Binder,SPOT peptide array binding signal intensity
1,YSRKKLPVVLSKMTL,2

# Target: CaHse1
# Assay: as above
# In short: as §1
row,Binder,SPOT peptide array binding signal intensity
1,YSRKKLPVVLSKMTL,17.2

# Target: CaLsb1
# Assay: as above
# In short: as §1
row,Binder,SPOT peptide array binding signal intensity
1,YSRKKLPVVLSKMTL,16

# Target: CaLsb4
# Assay: as above
# In short: as §1
row,Binder,SPOT peptide array binding signal intensity
1,YSRKKLPVVLSKMTL,25.5

# Target: CaMyo5
# Assay: as above
# In short: as §1
row,Binder,SPOT peptide array binding signal intensity
1,YSRKKLPVVLSKMTL,4.75

# Target: CaNbp2
# Assay: as above
# In short: as §1
row,Binder,SPOT peptide array binding signal intensity
1,YSRKKLPVVLSKMTL,143

# Target: CaRvs167
# Assay: as above
# In short: as §1
row,Binder,SPOT peptide array binding signal intensity
1,YSRKKLPVVLSKMTL,16.7

# Target: CaRvs167-3
# Assay: as above
# In short: as §1
row,Binder,SPOT peptide array binding signal intensity
1,YSRKKLPVVLSKMTL,11.5

# Target: CaSho1
# Assay: as above
# In short: as §1
row,Binder,SPOT peptide array binding signal intensity
1,YSRKKLPVVLSKMTL,131

# Target: CaSla1-D1-D2
# Assay: as above
# In short: as §1
row,Binder,SPOT peptide array binding signal intensity
1,YSRKKLPVVLSKMTL,264

# Target: CaSla1-D3
# Assay: as above
# In short: as §1
row,Binder,SPOT peptide array binding signal intensity
1,YSRKKLPVVLSKMTL,131

# Target: ScAbp1
# Assay: as above
# In short: as §1
row,Binder,SPOT peptide array binding signal intensity
1,YSRKKLPVVLSKMTL,108

# Target: ScBbc1
# Assay: as above
# In short: as §1
row,Binder,SPOT peptide array binding signal intensity
1,YSRKKLPVVLSKMTL,11

# Target: ScBem1-D1
# Assay: as above
# In short: as §1
row,Binder,SPOT peptide array binding signal intensity
1,YSRKKLPVVLSKMTL,31

# Target: ScBzz1-D1
# Assay: as above
# In short: as §1
row,Binder,SPOT peptide array binding signal intensity
1,YSRKKLPVVLSKMTL,67.5

# Target: ScBzz1-D2
# Assay: as above
# In short: as §1
row,Binder,SPOT peptide array binding signal intensity
1,YSRKKLPVVLSKMTL,75

# Target: ScCyk3
# Assay: as above
# In short: as §1
row,Binder,SPOT peptide array binding signal intensity
1,YSRKKLPVVLSKMTL,9

# Target: ScFus1
# Assay: as above
# In short: as §1
row,Binder,SPOT peptide array binding signal intensity
1,YSRKKLPVVLSKMTL,108

# Target: ScHof1
# Assay: as above
# In short: as §1
row,Binder,SPOT peptide array binding signal intensity
1,YSRKKLPVVLSKMTL,4.5

# Target: ScHse1
# Assay: as above
# In short: as §1
row,Binder,SPOT peptide array binding signal intensity
1,YSRKKLPVVLSKMTL,370

# Target: ScLsb1
# Assay: as above
# In short: as §1
row,Binder,SPOT peptide array binding signal intensity
1,YSRKKLPVVLSKMTL,191

# Target: ScLsb2
# Assay: as above
# In short: as §1
row,Binder,SPOT peptide array binding signal intensity
1,YSRKKLPVVLSKMTL,1100

# Target: ScLsb3
# Assay: as above
# In short: as §1
row,Binder,SPOT peptide array binding signal intensity
1,YSRKKLPVVLSKMTL,24.5

# Target: ScLsb4
# Assay: as above
# In short: as §1
row,Binder,SPOT peptide array binding signal intensity
1,YSRKKLPVVLSKMTL,12.5

# Target: ScMyo3
# Assay: as above
# In short: as §1
row,Binder,SPOT peptide array binding signal intensity
1,YSRKKLPVVLSKMTL,6

# Target: ScMyo5
# Assay: as above
# In short: as §1
row,Binder,SPOT peptide array binding signal intensity
1,YSRKKLPVVLSKMTL,6

# Target: ScNbp2
# Assay: as above
# In short: as §1
row,Binder,SPOT peptide array binding signal intensity
1,YSRKKLPVVLSKMTL,95

# Target: ScPex13
# Assay: as above
# In short: as §1
row,Binder,SPOT peptide array binding signal intensity
1,YSRKKLPVVLSKMTL,150

# Target: ScRvs167
# Assay: as above
# In short: as §1
row,Binder,SPOT peptide array binding signal intensity
1,YSRKKLPVVLSKMTL,8.33

# Target: ScSho1
# Assay: as above
# In short: as §1
row,Binder,SPOT peptide array binding signal intensity
1,YSRKKLPVVLSKMTL,2450

# Target: ScSla1-D1-D2
# Assay: as above
# In short: as §1
row,Binder,SPOT peptide array binding signal intensity
1,YSRKKLPVVLSKMTL,300

# Target: ScSla1-D3
# Assay: as above
# In short: as §1
row,Binder,SPOT peptide array binding signal intensity
1,YSRKKLPVVLSKMTL,53.2

# Target: SpAbp1-D1
# Assay: as above
# In short: as §1
row,Binder,SPOT peptide array binding signal intensity
1,YSRKKLPVVLSKMTL,243

# Target: SpBbc1
# Assay: as above
# In short: as §1
row,Binder,SPOT peptide array binding signal intensity
1,YSRKKLPVVLSKMTL,3

# Target: SpBzz1-D1
# Assay: as above
# In short: as §1
row,Binder,SPOT peptide array binding signal intensity
1,YSRKKLPVVLSKMTL,137

# Target: SpBzz1-D2
# Assay: as above
# In short: as §1
row,Binder,SPOT peptide array binding signal intensity
1,YSRKKLPVVLSKMTL,1.5

# Target: SpCyk3
# Assay: as above
# In short: as §1
row,Binder,SPOT peptide array binding signal intensity
1,YSRKKLPVVLSKMTL,4

# Target: SpHof1
# Assay: as above
# In short: as §1
row,Binder,SPOT peptide array binding signal intensity
1,YSRKKLPVVLSKMTL,76.8

# Target: SpHof1-2
# Assay: as above
# In short: as §1
row,Binder,SPOT peptide array binding signal intensity
1,YSRKKLPVVLSKMTL,27.2

# Target: SpHof1-3
# Assay: as above
# In short: as §1
row,Binder,SPOT peptide array binding signal intensity
1,YSRKKLPVVLSKMTL,295

# Target: SpHse1
# Assay: as above
# In short: as §1
row,Binder,SPOT peptide array binding signal intensity
1,YSRKKLPVVLSKMTL,77.8

# Target: SpLsb1
# Assay: as above
# In short: as §1
row,Binder,SPOT peptide array binding signal intensity
1,YSRKKLPVVLSKMTL,48

# Target: SpLsb4
# Assay: as above
# In short: as §1
row,Binder,SPOT peptide array binding signal intensity
1,YSRKKLPVVLSKMTL,40.5

# Target: SpMyo1
# Assay: as above
# In short: as §1
row,Binder,SPOT peptide array binding signal intensity
1,YSRKKLPVVLSKMTL,6

# Target: SpNbp2
# Assay: as above
# In short: as §1
row,Binder,SPOT peptide array binding signal intensity
1,YSRKKLPVVLSKMTL,49.5

# Target: SpPex13
# Assay: as above
# In short: as §1
row,Binder,SPOT peptide array binding signal intensity
1,YSRKKLPVVLSKMTL,53

# Target: SpRvs167
# Assay: as above
# In short: as §1
row,Binder,SPOT peptide array binding signal intensity
1,YSRKKLPVVLSKMTL,8.67

# Target: SpSla1-D1-D2
# Assay: as above
# In short: as §1
row,Binder,SPOT peptide array binding signal intensity
1,YSRKKLPVVLSKMTL,11.5

# Target: SpSla1-D3
# Assay: as above
# In short: as §1
row,Binder,SPOT peptide array binding signal intensity
1,YSRKKLPVVLSKMTL,41.5
